Outcome data for eight compounds are collected here from PubChem BioAssay AID1053183 (Broad Institute, 2014).

Potency and affinity values are given separately. Activity calls are given as the source filed them.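 How the source made its calls: active means cytotoxic compounds with fitted half-maximal concentration at most double the highest valid dose; inconclusive means flat curve with moderate signal loss, or unreliable fit; inactive means the rest.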

This assay is described as follows: HepG2 cell viability loss – cherry-picked samples, cytotoxicity control, dose response (AID 1053183). The following applies: CellTiter-Glo ATP luminescence, 72 h; series mostly up to 26 µM.
`CN(C)C(=O)c1cccc(-c2ccc(C3[C@@H]4CN(Cc5ccccc5F)C[C@H]3N4)cc2)c1` (stereo partly drawn): the outcome was inactive.
Next, `C[C@H](CO)N1C[C@H](C)[C@@H](CN(C)Cc2ccccc2)Oc2c(NC(=O)Cc3cn(C)c4ccccc34)cccc2C1=O`: “inactive”; `C[C@@H]1CN([C@@H](C)CO)C(=O)Cc2cc(NC(=O)C3CCCCC3)ccc2O[C@@H]1CN(C)Cc1ccc(Cl)c(Cl)c1`: “inactive”.
Take `C/C=C/c1ccc([C@H]2[C@@H](CO)N3C(=O)CN(Cc4ccc(F)cc4)C[C@@H]23)cc1`: the call was inactive.
Regarding `CO[C@@H](CN(C)Cc1cc(F)ccc1F)[C@@H](C)CN(C(=O)Nc1ccc(C(F)(F)F)cc1)[C@H](C)CO`, the compound was classed as inactive.
As for `COc1ccc2c3c(n(C)c2c1)[C@@H](CO)N(CC1CC1)CC31CN(C(=O)c2ccc3c(c2)OCO3)C1`, the call was inactive.
On to `COc1cccc(-c2cccc(-c3nc(C(=O)Nc4ccc(-c5ccccc5)cc4)cc4c3[C@@H](CCO)N(S(=O)C(C)(C)C)C4)c2)c1` (stereo partly drawn), for which the compound was called inactive.
Turning to `CNC[C@@H]1Oc2cc(C#Cc3ccccc3OC)ccc2S(=O)(=O)N([C@H](C)CO)C[C@H]1C`, the compound was called inactive.
